# Screens (PubChem)
# HTT promoter inh: Primary qHTS for Identification of Small Molecule Inhibitors of Huntingtin Promoter Activity; HEK293 HTT promoter firefly luciferase reporter, 24 h; Potency, µM (titrated, usually from 57.5 µM), for inactives: at the highest dose activity change, negative = inhibition, most hits filed as inhibitors; hit rate 0.93% among 48,000; further: potency means the concentration at half of the fitted maximal effect; nearly all actives have a fitted effect of over 50% in size
#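 Firefly luciferase signal from promoter-reporter HEK293 cells was scaled between vehicle (0%) and zero RLU (-100%). Compounds were tested at final concentrations of up to 57.5 uM over 24 h at 37 degrees C. PTC124 at 50 uM final served as control inhibitor.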
# PMP22 txn prim: Cell-based coincidence reporter assay to measure PMP22 gene transcription in S16 Pmp22-F2sN cells - Primary screen; S16 Pmp22-F2sN Schwann cells, FLuc/NLuc coincidence luminescence, 24 h; Potency, µM (series often up to 57.5 µM), inactives show at the highest dose activity change, negative = inhibition, actives largely listed as inhibitors; hit rate 2% among 43,000; active means clear falling dose curves in both reporters; inconclusive means both reporters move, but less clearly or upward; inactive means either reporter flat; the % is the NLuc reporter signal; further: potency means the concentration at half of the fitted maximal effect; on the % scale 0 is the no-effect control and ±100 the full control effect
#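 Transcriptional readout in edited S16(c9) cells: two luciferases reported from the Pmp22 locus, measured in turn after 24 h compound incubation.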
# HTT-AS act: Primary qHTS for Identification of Small Molecule Activators of Huntingtin-Antisense Promoter Activity | HEK293 HTT-AS promoter firefly luciferase reporter, 24 h; response scale: percent change from vehicle, -100% = no light | Potency, µM (doses to about 57.5 µM), for the others: top-dose activity change, positive = activation, actives largely listed as activators | hit rate 0.24% among 48,000 | AID 1508624, 2021; further: potency means the concentration at half of the fitted maximal effect; nearly all actives have a fitted effect of over 55% in size
#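 HEK293 luciferase promoter-reporter cells (2,500/well) plated 24 h, then compounds added at up to 57.5 uM final for 24 h at 37 °C. Firefly luminescence by Dual-Glo, normalized to vehicle (0%) and zero RLU (-100%).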
# mTORC1 inh: Acumen qHTS Assay for Inhibitors of the mTORC1 Signaling Pathway in MEF (Tsc2-/-, p53-/-) Cells: Sytravon; Tsc2-/- p53-/- MEF, phospho-rpS6 immunofluorescence/PI, 24 h; Potency, µM (doses to about 38.3 µM), inactives show at the highest dose activity change, negative = inhibition, hits mostly inhibitors; hit rate 0.78% among 44,000; AID 493208, 2011;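 further: potency means the concentration at half of the fitted maximal effect; plate controls were DMSO for no effect and rapamycin for full effect; nearly all actives have a fitted effect of over 50% in size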
#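 Compounds act on Tsc2-/-, p53-/- fibroblasts carrying an empty vector for 24 h before fixation and dual staining for phospho-S6 and DNA (propidium iodide). Values are percentages of cells above a rapamycin-defined pS6/PI threshold.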
# S16 F2sN tox: Cell viability qHTS assay in S16 Pmp22-F2sN cells. AID 1508642, 2021. S16 Pmp22-F2sN Schwann cells viability, CellTiter-Glo, 24 h. hit rate 0.48% among 43,000. Potency, µM (top dose mostly 57.5 µM), inactives show at the top dose activity change, negative = cytotoxicity, hits mostly cytotoxic; further: potency means the concentration at half of the fitted maximal effect; on the % scale 0 is the no-effect control and ±100 the full control effect; nearly all actives have a fitted effect of over 65% in size
#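 Viability was measured by CellTiter-Glo luminescence (15 min, room temperature). This followed 24 h at 37 °C of compound exposure (23 nL pin transfer) in S16 Pmp22-F2sN Schwann cells, 500-1,000 per well.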
# FH mod: Identification of activators of human fumarate hydratase by quantitative high-throughput screening; hit rate 0.22% among 54,000; Fumarate hydratase, mitochondrial (Homo sapiens), P07954; FH coupled MDH/diaphorase resazurin fluorescence, 15 min; Potency, µM (doses to about 79.9 µM), without a hit: at the top dose activity change, negative = inhibition, most hits filed as inhibitors; further: potency means the concentration at half of the fitted maximal effect; on the % scale 0 is the no-effect control and ±100 the full control effect; the screen sought activators but most active calls are inhibition curves; nearly all actives have a fitted effect of over 45% in size
# Target sequence (P07954 whole entry, looked up): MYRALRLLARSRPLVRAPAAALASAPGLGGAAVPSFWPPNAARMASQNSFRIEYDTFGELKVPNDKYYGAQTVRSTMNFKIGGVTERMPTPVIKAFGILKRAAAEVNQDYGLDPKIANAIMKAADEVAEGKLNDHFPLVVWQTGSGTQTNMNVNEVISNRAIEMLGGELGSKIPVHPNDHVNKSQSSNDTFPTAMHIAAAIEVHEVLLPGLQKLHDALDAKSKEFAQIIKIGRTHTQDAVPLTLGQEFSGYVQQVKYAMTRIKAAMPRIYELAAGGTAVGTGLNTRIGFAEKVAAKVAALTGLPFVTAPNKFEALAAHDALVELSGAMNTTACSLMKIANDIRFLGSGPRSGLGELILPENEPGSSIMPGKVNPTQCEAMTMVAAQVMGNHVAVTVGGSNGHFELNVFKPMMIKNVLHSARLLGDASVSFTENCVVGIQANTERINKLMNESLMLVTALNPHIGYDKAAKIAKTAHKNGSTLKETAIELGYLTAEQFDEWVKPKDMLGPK
# NLuc sat counter: Biochemical NLuc saturation counterscreen for small molecule modulators of PMP22 gene expression - Nano-Glo assay. shares compounds with PMP22 txn prim. Secreted NLuc enzyme (filtered S16 cell medium), Nano-Glo luminescence. Potency, µM (titrated, usually from 57.5 µM), for the others: at the highest dose activity change, negative = inhibition, most hits filed as inhibitors. hit rate 4% among 690; further: potency means the concentration at half of the fitted maximal effect; on the % scale 0 is the no-effect control and ±100 the full control effect
# NLuc Km ctr: Biochemical coelenterazine-based NLuc counterscreen for small molecule modulators of PMP22 gene expression - Km assay. hit rate 5% among 690. secreted NLuc enzyme, coelenterazine luminescence, Km conditions. Potency, µM (titrated, usually from 57.5 µM), without a hit: top-dose activity change, negative = inhibition, usual class: inhibitors. shares compounds with PMP22 txn prim; further: potency means the concentration at half of the fitted maximal effect; on the % scale 0 is the no-effect control and ±100 the full control effect
# FLuc ctr PMP22: Biochemical FLuc counterscreen for small molecule modulators of PMP22 gene expression; shares compounds with PMP22 txn prim; purified P. pyralis FLuc, luminescence, 10 min; Potency, µM (doses to about 57.5 µM), for inactives: at the highest dose activity, negative = inhibition, most hits filed as inhibitors; 690 tested, under 10 active; AID 1508640, 2021; further: % of control where 0% means no effect
# S16 F2sN tox cnf: Cell viability qHTS assay in S16 Pmp22-F2sN cells - Confirmatory screen | S16 Schwann cells viability, CellTiter-Glo ATP luminescence, 24 h | AID 1508641, 2021 | Potency, µM (series often up to 57.5 µM), for inactives: at the top dose activity change, negative = viability loss, actives largely listed as cytotoxic | shares compounds with PMP22 txn prim | hit rate 7% among 690; further: potency means the concentration at half of the fitted maximal effect; on the % scale 0 is the no-effect control and ±100 the full control effect
# PMP22 txn conf: Cell-based coincidence reporter assay to measure PMP22 gene transcription in S16 Pmp22-F2sN cells - Confirmatory screen. shares compounds with PMP22 txn prim. S16 Schwann cells Pmp22-F2sN, dual luciferase, 24 h. Potency, µM (doses to about 57.5 µM), for inactives: at the highest dose activity change, negative = inhibition, most hits filed as inhibitors. hit rate 22% among 690; active means clear falling dose curves in both reporters; inconclusive means both reporters move, but less clearly or upward; inactive means either reporter flat; the % is the FLuc reporter signal; further: potency means the concentration at half of the fitted maximal effect
# PMP22 HiBiT cnf: Cell-based HiBiT reporter assay to measure PMP22 protein expression in S16 Pmp22-HiBiT cells - Confirmatory screen | S16 Schwann cells Pmp22-HiBiT, luminescence, 48 h | Potency, µM (highest dose often 27.9 µM), for inactives: top-dose activity change, negative = inhibition, usual class: inhibitors | 95 tested, under 10 active | shares compounds with PMP22 txn prim | AID 1508647, 2021
# Target sequence (P25094 whole entry, looked up): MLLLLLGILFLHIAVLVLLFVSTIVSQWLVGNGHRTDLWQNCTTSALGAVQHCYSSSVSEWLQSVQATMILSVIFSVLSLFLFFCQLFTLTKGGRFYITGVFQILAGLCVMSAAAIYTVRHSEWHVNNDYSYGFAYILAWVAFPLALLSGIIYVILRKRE
# Numbers without * were called inactive; ? = inconclusive; nt = no result given; [ ] = remark or other dose. Compounds with a hit are over-represented: about 3.3% of the library has one in this group of screens. Unless noted, the call rests on the fitted dose curve; in most records, active means well fitted curve in the direction sought with a large enough effect; inconclusive means small, poorly fitted or top-dose-only effect, or another doubt; inactive means no such curve, though single readings can be large; an effect the other way counts as inactive or inconclusive.
SMILES,HTT promoter inh,PMP22 txn prim,HTT-AS act,mTORC1 inh,S16 F2sN tox,FH mod,NLuc sat counter,NLuc Km ctr,FLuc ctr PMP22,S16 F2sN tox cnf,PMP22 txn conf,others
O=C(Nc1ccc(Cl)cc1)c1cnn2c1NC(c1ccccc1)=CC2c1ccccc1 (centres undefined),?,14.1µM*,-50.0%,-9.0%,?,?,?,?,4.2%,21.9%,?,
CN(C)CCNC(=O)c1ccc(Cn2c(=O)c3cccn3c3cccnc32)cc1,-5.9%,10.6µM*,-8.7%,?,-6.2%,10.7%,-4.8%,?,6.4%,30.9%,-31.0%,
CCOC(=O)c1ccc(N2C(=O)c3n[nH]c(-c4ccco4)c3C2c2ccc(O)c(OC)c2)cc1 (centres undefined),-35.1%,11.3µM*,-59.5%,?,-21.6%,?,?,?,5.0%,4.3%,19.3µM*,
Cc1nn(CC(=O)NC2CCC(C)CC2)c(=O)c2c1sc1ccccc12 (centres undefined),-1.8%,?,18.0%,3.8%,4.1%,-2.5%,nt,nt,nt,nt,nt,
CC1CCc2c(cc(-c3ccccc3)n2-c2ccc(C(=O)NC(C)C)cc2)C1 (centres undefined),-17.7%,13.4µM*,-38.3%,-14.2%,13.4%,-26.8%,-13.0%,-3.8%,-15.5%,6.5%,?,
O=C(Nc1ccc(Br)c2cccnc12)c1cccc2ccccc12,-1.2%,16µM*,-8.8%,-5.5%,14.4%,5.1%,-9.5%,1.2%,2.2%,12.9%,?,
CCOC(=O)N1CCN(Cc2nc3cc(NC(=O)CC)ccc3n2C(C)C)CC1,?,5.32µM*,-41.3%,?,-16.7%,12.8%,-5.0%,-2.9%,1.4%,7.2%,?,
CC(=O)c1ccc2c(c1)C(O)C(C(C)(C)O)O2 (centres undefined),nt,nt,nt,nt,nt,4.2%,nt,nt,nt,nt,nt,
COc1ccc(NC(=O)c2oc3ccccc3c2NC(=O)Cc2ccc(F)cc2)c(OC)c1,-16.3%,12.6µM*,-9.2%,?,1.9%,-4.2%,-4.4%,-1.5%,3.3%,?,?,PMP22 HiBiT cnf=28.5%
O=C(Nc1nc2nc(-c3ccccc3)cc(=O)n2[nH]1)c1ccc(F)cc1,-5.2%,-1.1%,-8.2%,5.7%,-4.2%,-6.3%,nt,nt,nt,nt,nt,
COC[C@H](C)Oc1cc(O[C@@H](C)Cc2ccccc2)cc(C(=O)Nc2ccc(C(=O)O)cn2)c1,nt,nt,nt,nt,nt,-0.3%,nt,nt,nt,nt,nt,
CCc1ccccc1NC(=O)c1cc2c(Cl)nc3ccccc3c2s1,6.4%,10.1µM*,-42.6%,-0.8%,16.1%,-17.8%,-16.9%,?,-0.6%,2.7%,5.1%,
COCCNC(=O)c1cccc(Nc2nc3ccccc3n3nnnc23)c1,-16.7%,10.6µM*,-9.2%,0.0%,0.9%,-2.7%,-14.3%,?,0.9%,-17.5%,-30.1%,
CCOC(=O)c1ccc(N2C(=O)c3[nH]nc(-c4ccc(OCC)cc4)c3C2c2cccs2)cc1 (centres undefined),?,?,-37.3%,-7.6%,4.3%,-20.2%,nt,nt,nt,nt,nt,
CCC(=O)N1CCc2cc(S(=O)(=O)CCC(=O)Nc3ccc(Cl)c(C(F)(F)F)c3)ccc21,?,11.2µM*,-40.8%,-12.1%,-15.7%,0.8%,-5.6%,4.6%,7.0%,-1.3%,18.3µM*,PMP22 HiBiT cnf=?
CC(=O)c1ccc(NC(=O)COc2ccccc2-c2nc(C(C)C)no2)cc1,0.6%,12.6µM*,-7.4%,-3.2%,2.1%,3.2%,-8.6%,5.9%,-10.5%,-32.6%,-27.3%,
CCN(CC)S(=O)(=O)c1ccc(C(=O)NCCSc2c(-c3ccc(OC)cc3)[nH]c3ccccc23)cc1,?,2.99µM*,-30.3%,-11.3%,-14.9%,-14.4%,-24.4%,-0.5%,-2.3%,-23.6%,-11.8%,
COc1c(Nc2ncc(Cl)c(N[C@H]3[C@H](C(N)=O)[C@@H]4C=C[C@@H]3C4)n2)ccc2c1CCC(N1CCOCC1)CC2 (some centres undefined),nt,nt,nt,nt,nt,-20.5%,nt,nt,nt,nt,nt,
COc1cc(CCc2cc(NC(=O)c3ccc(N4CC(C)NC(C)C4)cc3)n[nH]2)cc(OC)c1 (centres undefined),nt,nt,nt,nt,nt,2.7%,nt,nt,nt,nt,nt,
CC1=CC(=O)[C@]2(O[C@@H]3O[C@@H](C)[C@H](O)[C@@H](O)[C@H]3O)C=CO[C@@H](O[C@@H]3O[C@H](CO)[C@@H](O)[C@H](O)[C@H]3O)[C@H]12,nt,nt,nt,nt,nt,-1.9%[53.3 µM],nt,nt,nt,nt,nt,
